Experimental data taken from ChEMBL document CHEMBL2218924, “A broad activity screen in support of a chemogenomic map for kinase signalling research and drug discovery” (Biochem J, 2013).

Key:
[1] = target: Serine/threonine-protein kinase SIK1 (Homo sapiens) (UniProt P57059); conditions: at 10 µM
[2] = target: SRSF protein kinase 1 (Homo sapiens) (UniProt Q96SB4); conditions: at 1 µM
[3] = target: SRSF protein kinase 1 (Homo sapiens) (UniProt Q96SB4); conditions: at 10 µM
[4] = target: SRSF protein kinase 2 (Homo sapiens) (UniProt P78362); conditions: at 1 µM
Chain of SRSF protein kinase 2 (Homo sapiens) (P78362 whole entry, looked up): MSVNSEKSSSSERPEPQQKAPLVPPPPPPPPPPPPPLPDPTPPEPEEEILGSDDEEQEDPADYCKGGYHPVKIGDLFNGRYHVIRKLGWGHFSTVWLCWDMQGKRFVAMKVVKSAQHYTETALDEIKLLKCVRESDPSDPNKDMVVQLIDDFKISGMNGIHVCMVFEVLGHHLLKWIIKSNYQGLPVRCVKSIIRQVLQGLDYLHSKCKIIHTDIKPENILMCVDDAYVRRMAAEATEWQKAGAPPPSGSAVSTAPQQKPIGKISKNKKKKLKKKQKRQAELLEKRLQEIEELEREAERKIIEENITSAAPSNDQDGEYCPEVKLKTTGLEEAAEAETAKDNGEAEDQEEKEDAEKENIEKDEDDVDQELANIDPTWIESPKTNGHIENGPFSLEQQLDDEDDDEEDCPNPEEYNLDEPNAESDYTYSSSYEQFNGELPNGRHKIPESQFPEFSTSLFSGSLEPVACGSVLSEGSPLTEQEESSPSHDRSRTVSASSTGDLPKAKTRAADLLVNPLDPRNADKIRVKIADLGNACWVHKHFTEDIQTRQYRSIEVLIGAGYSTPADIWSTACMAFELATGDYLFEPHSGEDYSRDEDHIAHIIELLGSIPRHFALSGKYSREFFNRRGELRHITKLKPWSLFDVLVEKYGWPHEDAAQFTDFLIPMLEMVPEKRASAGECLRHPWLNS

[5] = target: SRSF protein kinase 2 (Homo sapiens) (UniProt P78362); conditions: at 10 µM
[6] = target: Serine/threonine-protein kinase 33 (Homo sapiens) (UniProt Q9BYT3); conditions: at 10 µM
Chain of Serine/threonine-protein kinase 33 (Homo sapiens) (Q9BYT3 whole entry, looked up): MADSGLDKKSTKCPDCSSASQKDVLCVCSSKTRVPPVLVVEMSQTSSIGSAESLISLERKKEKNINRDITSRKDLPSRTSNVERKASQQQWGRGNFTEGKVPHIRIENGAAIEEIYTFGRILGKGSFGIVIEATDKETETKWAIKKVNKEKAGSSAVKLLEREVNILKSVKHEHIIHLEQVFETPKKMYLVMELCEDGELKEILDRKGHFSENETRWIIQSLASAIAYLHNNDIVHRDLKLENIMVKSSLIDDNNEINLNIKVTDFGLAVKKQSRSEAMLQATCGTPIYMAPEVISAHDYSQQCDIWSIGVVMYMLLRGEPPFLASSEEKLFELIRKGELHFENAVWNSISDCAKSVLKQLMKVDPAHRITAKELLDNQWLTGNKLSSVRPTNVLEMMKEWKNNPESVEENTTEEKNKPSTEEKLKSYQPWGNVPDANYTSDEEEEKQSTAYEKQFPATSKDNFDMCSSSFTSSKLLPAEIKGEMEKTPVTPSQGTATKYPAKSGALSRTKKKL

[7] = target: Tyrosine-protein kinase SYK (Homo sapiens) (UniProt P43405); conditions: at 1 µM
[8] = target: Tyrosine-protein kinase SYK (Homo sapiens) (UniProt P43405); conditions: at 10 µM
[9] = target: T1, Mitogen-activated protein kinase kinase kinase 7 (Homo sapiens) (UniProt O43318); conditions: at 10 µM
T1 sequence (whole entry): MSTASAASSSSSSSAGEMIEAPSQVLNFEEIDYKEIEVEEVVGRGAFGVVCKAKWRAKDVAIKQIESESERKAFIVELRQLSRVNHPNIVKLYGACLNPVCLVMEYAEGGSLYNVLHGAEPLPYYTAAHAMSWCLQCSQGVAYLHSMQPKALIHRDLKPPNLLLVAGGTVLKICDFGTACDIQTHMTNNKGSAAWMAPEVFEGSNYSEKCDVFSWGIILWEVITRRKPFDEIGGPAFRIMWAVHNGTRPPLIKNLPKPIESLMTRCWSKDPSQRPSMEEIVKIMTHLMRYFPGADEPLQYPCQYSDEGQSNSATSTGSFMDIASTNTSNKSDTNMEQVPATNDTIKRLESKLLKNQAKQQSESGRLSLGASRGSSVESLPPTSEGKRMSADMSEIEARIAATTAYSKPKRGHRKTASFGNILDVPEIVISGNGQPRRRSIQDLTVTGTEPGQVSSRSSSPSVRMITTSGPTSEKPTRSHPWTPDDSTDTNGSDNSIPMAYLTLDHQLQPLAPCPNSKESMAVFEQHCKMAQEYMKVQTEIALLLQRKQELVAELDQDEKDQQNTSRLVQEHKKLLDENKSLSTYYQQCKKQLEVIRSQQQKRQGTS

[10] = target: T2, Serine/threonine-protein kinase TAO2 (Homo sapiens) (UniProt Q9UL54); conditions: at 1 µM
T2 sequence (whole entry): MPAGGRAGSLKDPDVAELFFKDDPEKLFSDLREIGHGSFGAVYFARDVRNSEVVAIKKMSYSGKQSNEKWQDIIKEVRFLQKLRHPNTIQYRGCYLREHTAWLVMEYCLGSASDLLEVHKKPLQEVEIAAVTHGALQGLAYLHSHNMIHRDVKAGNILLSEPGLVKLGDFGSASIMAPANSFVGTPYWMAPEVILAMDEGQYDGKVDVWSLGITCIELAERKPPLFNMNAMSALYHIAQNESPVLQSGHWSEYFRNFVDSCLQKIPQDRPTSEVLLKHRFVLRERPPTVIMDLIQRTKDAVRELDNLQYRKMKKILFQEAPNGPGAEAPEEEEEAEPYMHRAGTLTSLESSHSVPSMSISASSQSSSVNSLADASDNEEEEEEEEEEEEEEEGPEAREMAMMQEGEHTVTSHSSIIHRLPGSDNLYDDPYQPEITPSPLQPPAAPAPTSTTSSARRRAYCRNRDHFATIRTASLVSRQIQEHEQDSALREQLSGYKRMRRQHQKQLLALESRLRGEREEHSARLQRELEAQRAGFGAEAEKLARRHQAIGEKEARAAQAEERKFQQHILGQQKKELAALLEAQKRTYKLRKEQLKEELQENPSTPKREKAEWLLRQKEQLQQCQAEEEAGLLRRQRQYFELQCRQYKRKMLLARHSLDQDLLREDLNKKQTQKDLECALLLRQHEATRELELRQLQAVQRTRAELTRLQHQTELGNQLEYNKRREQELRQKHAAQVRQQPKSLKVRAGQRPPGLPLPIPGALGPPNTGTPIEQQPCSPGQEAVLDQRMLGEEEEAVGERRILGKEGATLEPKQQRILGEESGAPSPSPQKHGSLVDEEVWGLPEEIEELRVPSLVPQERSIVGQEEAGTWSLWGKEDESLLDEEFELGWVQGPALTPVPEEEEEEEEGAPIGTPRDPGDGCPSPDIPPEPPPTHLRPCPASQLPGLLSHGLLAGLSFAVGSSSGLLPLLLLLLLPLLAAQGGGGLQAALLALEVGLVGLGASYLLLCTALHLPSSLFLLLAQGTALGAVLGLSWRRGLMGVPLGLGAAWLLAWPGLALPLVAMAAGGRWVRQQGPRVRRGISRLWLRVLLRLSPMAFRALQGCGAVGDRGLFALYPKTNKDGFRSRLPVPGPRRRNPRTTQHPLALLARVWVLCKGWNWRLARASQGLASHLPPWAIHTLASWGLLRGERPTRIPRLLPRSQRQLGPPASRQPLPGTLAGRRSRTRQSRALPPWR

[11] = target: T2, Serine/threonine-protein kinase TAO2 (Homo sapiens); conditions: at 10 µM
[12] = target: T3, Serine/threonine-protein kinase TAO3 (Homo sapiens) (UniProt Q9H2K8); conditions: at 1 µM
T3 sequence (whole entry): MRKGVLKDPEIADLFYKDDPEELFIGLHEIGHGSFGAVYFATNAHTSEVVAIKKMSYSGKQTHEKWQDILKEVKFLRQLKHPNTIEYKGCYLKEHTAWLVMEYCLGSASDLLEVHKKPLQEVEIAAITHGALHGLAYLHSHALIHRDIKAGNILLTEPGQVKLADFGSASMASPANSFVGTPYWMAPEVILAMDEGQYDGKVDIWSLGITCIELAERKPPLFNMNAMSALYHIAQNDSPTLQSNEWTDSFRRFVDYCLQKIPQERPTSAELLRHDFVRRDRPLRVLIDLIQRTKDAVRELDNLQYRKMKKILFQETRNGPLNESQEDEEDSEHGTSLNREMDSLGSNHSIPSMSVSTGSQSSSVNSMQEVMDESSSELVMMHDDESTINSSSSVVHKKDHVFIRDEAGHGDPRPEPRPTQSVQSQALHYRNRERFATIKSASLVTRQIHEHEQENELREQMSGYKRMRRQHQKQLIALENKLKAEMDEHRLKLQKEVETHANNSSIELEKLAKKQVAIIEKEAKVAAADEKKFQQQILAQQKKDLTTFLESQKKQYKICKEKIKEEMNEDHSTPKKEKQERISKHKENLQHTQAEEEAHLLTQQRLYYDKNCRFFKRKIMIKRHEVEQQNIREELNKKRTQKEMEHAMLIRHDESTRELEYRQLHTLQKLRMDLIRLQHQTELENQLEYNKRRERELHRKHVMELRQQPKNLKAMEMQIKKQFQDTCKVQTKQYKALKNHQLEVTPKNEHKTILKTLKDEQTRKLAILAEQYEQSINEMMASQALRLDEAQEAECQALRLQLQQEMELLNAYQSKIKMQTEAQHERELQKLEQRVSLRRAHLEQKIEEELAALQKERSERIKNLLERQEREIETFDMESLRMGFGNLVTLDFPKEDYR

[13] = target: T3, Serine/threonine-protein kinase TAO3 (Homo sapiens); conditions: at 10 µM
[14] = target: T4, Serine/threonine-protein kinase TBK1 (Homo sapiens) (UniProt Q9UHD2); conditions: at 1 µM
T4 sequence (whole entry): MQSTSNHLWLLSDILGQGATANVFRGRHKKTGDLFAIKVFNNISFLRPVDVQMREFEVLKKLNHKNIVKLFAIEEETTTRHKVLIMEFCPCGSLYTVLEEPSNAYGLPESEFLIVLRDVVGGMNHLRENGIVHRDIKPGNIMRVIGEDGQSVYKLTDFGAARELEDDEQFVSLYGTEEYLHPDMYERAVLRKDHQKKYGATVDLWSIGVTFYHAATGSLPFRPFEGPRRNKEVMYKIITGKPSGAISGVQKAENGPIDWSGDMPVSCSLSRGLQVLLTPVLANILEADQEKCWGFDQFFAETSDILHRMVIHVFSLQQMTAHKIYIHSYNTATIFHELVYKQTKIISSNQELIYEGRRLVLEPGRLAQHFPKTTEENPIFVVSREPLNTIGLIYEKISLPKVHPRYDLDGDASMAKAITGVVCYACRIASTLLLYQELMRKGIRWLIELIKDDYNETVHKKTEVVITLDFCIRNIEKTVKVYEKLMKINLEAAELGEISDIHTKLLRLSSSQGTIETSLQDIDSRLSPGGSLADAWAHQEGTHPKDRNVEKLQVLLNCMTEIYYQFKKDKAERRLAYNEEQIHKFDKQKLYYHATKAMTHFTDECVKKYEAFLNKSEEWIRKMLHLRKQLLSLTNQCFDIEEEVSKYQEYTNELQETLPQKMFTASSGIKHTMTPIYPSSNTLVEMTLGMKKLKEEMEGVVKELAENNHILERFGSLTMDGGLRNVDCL

[15] = target: T5, Serine/threonine-protein kinase TAO1 (Homo sapiens) (UniProt Q7L7X3); conditions: at 10 µM
T5 sequence (whole entry): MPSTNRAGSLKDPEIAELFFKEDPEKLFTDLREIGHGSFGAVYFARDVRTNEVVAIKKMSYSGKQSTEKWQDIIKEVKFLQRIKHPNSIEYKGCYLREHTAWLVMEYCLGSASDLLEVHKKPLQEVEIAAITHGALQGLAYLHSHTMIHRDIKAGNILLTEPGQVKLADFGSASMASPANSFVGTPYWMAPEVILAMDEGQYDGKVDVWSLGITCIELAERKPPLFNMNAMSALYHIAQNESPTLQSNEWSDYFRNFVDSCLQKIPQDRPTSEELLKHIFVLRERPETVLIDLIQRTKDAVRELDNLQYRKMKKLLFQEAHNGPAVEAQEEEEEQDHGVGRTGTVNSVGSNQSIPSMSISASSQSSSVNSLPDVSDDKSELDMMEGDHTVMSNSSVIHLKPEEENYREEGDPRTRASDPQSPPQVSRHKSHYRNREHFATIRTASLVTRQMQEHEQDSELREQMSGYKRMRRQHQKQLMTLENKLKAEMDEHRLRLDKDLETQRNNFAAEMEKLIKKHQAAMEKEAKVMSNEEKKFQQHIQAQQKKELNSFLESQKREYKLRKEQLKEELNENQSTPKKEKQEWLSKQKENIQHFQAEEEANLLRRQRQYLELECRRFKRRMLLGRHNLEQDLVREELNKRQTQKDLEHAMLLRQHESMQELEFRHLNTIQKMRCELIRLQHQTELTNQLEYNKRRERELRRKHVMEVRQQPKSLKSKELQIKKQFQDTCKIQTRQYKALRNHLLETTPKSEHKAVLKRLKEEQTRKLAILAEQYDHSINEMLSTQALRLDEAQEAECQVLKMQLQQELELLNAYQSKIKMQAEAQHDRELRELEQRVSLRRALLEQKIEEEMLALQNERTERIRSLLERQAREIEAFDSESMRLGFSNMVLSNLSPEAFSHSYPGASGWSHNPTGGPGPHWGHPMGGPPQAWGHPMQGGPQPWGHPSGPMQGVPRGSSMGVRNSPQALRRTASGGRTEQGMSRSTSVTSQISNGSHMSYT

[16] = target: Serine/threonine-protein kinase 33 (Homo sapiens) (UniProt Q9BYT3); conditions: at 1 µM
[17] = target: Serine/threonine-protein kinase PLK2 (Homo sapiens) (UniProt Q9NYY3); conditions: at 1 µM
Chain of Serine/threonine-protein kinase PLK2 (Homo sapiens) (Q9NYY3 whole entry, looked up): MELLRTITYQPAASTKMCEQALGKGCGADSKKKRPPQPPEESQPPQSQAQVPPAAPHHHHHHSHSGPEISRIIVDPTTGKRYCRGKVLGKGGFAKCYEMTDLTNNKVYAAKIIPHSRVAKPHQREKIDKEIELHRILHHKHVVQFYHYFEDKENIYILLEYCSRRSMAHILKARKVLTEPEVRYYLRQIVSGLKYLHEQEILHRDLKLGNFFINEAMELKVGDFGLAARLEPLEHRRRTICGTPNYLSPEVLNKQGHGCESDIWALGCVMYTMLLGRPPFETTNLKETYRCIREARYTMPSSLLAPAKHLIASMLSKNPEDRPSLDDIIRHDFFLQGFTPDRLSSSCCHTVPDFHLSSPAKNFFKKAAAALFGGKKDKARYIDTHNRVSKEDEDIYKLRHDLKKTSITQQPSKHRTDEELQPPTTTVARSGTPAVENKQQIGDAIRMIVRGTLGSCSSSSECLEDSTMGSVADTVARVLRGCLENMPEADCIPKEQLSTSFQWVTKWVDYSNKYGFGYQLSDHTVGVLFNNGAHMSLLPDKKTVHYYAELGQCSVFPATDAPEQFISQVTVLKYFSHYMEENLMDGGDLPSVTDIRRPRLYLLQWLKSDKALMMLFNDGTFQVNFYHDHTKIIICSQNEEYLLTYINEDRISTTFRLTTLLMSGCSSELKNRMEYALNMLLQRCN

[18] = target: Serine/threonine-protein kinase PLK2 (Homo sapiens) (UniProt Q9NYY3); conditions: at 10 µM
[19] = target: T1, Mitogen-activated protein kinase kinase kinase 7 (Homo sapiens); conditions: at 1 µM
[20] = target: T5, Serine/threonine-protein kinase TAO1 (Homo sapiens); conditions: at 1 µM

Chain of Serine/threonine-protein kinase SIK1 (Homo sapiens) (P57059 whole entry): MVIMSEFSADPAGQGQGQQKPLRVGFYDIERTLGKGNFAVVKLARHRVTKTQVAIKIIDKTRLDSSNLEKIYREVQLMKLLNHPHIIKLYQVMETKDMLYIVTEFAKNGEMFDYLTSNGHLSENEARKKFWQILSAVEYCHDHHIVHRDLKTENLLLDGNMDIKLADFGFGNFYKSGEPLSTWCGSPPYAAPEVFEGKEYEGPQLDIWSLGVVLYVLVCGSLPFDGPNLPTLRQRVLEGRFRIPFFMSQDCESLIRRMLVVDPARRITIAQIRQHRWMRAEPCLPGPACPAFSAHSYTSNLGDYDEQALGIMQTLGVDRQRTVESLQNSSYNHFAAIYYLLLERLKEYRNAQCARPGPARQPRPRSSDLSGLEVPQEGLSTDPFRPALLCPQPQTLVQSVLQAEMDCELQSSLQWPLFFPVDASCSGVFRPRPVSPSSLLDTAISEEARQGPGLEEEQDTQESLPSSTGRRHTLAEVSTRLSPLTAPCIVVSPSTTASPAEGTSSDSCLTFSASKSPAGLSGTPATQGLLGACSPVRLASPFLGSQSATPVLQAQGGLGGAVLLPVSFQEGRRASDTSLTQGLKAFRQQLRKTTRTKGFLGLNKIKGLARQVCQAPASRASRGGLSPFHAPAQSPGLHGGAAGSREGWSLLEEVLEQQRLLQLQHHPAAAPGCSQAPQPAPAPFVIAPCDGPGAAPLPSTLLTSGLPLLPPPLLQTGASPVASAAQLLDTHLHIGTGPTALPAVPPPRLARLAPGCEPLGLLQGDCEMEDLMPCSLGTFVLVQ
Chain of SRSF protein kinase 1 (Homo sapiens) (Q96SB4 whole entry): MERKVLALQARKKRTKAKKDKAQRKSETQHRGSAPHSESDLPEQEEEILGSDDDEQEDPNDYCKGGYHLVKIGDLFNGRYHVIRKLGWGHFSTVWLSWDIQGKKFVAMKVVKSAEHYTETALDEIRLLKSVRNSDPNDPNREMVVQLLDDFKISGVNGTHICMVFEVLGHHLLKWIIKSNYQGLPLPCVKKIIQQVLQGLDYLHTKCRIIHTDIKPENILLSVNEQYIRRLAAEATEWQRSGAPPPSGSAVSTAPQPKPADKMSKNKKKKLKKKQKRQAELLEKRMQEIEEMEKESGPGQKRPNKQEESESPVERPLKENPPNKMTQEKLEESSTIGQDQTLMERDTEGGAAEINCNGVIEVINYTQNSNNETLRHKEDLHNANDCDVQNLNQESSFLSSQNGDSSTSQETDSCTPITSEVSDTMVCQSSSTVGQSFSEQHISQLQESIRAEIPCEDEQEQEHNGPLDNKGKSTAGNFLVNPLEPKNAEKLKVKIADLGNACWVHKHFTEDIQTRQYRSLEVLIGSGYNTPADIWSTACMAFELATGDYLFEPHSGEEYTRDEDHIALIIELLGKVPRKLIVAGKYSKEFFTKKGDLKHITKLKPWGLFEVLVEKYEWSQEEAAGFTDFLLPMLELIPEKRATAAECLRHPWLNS

Compound | residual activity [1] [%] | residual activity [2] [%] | residual activity [3] [%] | residual activity [4] [%] | residual activity [5] [%] | residual activity [6] [%] | residual activity [7] [%] | residual activity [8] [%] | residual activity [9] [%] | residual activity [10] [%] | residual activity [11] [%] | residual activity [12] [%] | residual activity [13] [%] | residual activity [14] [%] | residual activity [15] [%] | residual activity [16] [%] | residual activity [17] [%] | residual activity [18] [%] | residual activity [19] [%] | residual activity [20] [%]
O=C1NC(=O)C(c2c[nH]c3ccccc23)=C1c1c[nH]c2ccccc12 | 7 | 63 | 6 | 74 | 22 | 71 | 120 | 82 | 75 | 82 | 35 | 69 | 26 | 70 | – | – | – | – | – | –
COc1cc2c(cc1OC)-c1n[nH]c(Nc3cccc(F)c3)c1C2 | 5 | – | 105 | – | – | – | 117 | 76 | – | – | 78 | – | – | 52 | 61 | – | – | – | – | –
CC(C)(C)n1nc(Cc2cccc3ccccc23)c2c(N)ncnc21 | 49 | 103 | 101 | 99 | 94 | 100 | 104 | 71 | 78 | 90 | 42 | 92 | 41 | 78 | 50 | 92 | 103 | 95 | 86 | 87
NC(=O)c1cccc(-c2cc(Nc3ccc(OC(F)(F)F)cc3)ncn2)c1 | 7 | – | 97 | – | – | – | – | – | 95 | – | – | – | – | 98 | – | – | – | – | – | –
CC(C)c1nn(-c2c(Cl)cccc2Cl)c2nc(Cc3ccc(OCCO)cc3)[nH]c(=O)c12 | 61 | 88 | 37 | 83 | 43 | 61 | 101 | 96 | 63 | 84 | 22 | 55 | 9 | 82 | 13 | 105 | 100 | 92 | 97 | 61
Nc1n[nH]c2nc3ccccc3nc12 | 72 | – | – | 94 | 82 | 83 | – | – | 74 | 93 | 85 | – | – | 78 | 75 | 98 | 99 | 68 | 91 | –
COc1cc2nccc(Oc3ccc(NC(=S)NC(=O)c4ccccc4C)cc3)c2cc1OC | 37 | 102 | 96 | 100 | 91 | 90 | 99 | 65 | 87 | 89 | 75 | 78 | 67 | 57 | 71 | 97 | 72 | 35 | 87 | 91
O=C1NC(=O)c2c1c1c3ccccc3[nH]c1n1cncc21 | 44 | 91 | 76 | 103 | 72 | 70 | 60 | 25 | 30 | 88 | 69 | 69 | 63 | 53 | – | 79 | 38 | 38 | 55 | –
